PI5P4Ka inh: inhibitors of human PI5P4K alpha. PI5P4Kalpha enzyme, ADP-Glo luminescence, 60 min; hits give low values. max response, %. 330,000 compounds, 1.2% hits; active = max response of -50% or lower; inconclusive = between -30% and -50%; inactive = -30% or higher; also: value at the top dose of about 77 µM; % is scaled to controls: 0 for no effect and ±100 for the full control effect
Target sequence (P48426 whole entry, looked up): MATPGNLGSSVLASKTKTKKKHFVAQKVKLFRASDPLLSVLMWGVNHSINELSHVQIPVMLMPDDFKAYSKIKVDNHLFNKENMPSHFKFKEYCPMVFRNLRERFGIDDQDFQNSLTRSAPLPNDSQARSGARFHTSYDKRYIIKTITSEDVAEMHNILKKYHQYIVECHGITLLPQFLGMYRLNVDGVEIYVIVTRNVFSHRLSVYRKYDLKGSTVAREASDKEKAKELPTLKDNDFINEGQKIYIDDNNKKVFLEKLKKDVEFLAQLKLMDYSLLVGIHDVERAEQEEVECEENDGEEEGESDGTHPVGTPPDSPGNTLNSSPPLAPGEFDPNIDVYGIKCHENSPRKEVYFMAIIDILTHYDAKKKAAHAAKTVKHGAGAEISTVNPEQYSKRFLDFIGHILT
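Quantitative HTS of the MLSMR library against PI5P4Kalpha with substrate. ATP added last at 5 microM final; room temperature, 60 minutes. Remaining ATP depleted, ADP converted and read as luminescence.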
TCR activator: activators of T cell receptors; 330,000 tested, under 10 active; Potency, µM (titrated, usually from 9.22 µM), for inactives: at the top dose activation of IL-2 secretion, most hits filed as activators; primary human leukocytes, anti-CD3, IL-2 HTRF, 48 h; also: % of control where 0% means no effect
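Compounds are tested in HTS on primary human leukocytes co-incubated with a-CD3 beads for 48 hr. IL-2 output is measured by time-resolved FRET.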
WRN helicase inh: WRN helicase (human) inhibition. Potency, µM (highest dose often 114 µM), inactives show at the highest dose activity change, negative = inhibition, hits mostly inhibitors. WRN helicase unwinding, fluorescent forked duplex, kinetic. Q14191. 360,000 compounds, 0.46% hits; also: potency is read from the fitted curve at half-maximal effect; % is scaled to controls: 0 for no effect and ±100 for the full control effect; nearly all actives have a fitted effect of over 55% in size
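Screening of the MLSMR collection measured strand separation of a quenched forked DNA duplex (100 nM) by 20 nM WRN with 2 mM ATP, all final. Compounds were preincubated with enzyme 15 min at room temperature.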
FEN1 inh: inhibitors of human flap endonuclease 1; Recombinant FEN1 flap cleavage, fluorescence, 15 min; Potency, µM (series often up to 114 µM), without a hit: top-dose activity change, negative = inhibition, actives largely listed as inhibitors; 390,000 compounds, 0.35% hits; P39748; also: potency is read from the fitted curve at half-maximal effect; % is scaled to controls: 0 for no effect and ±100 for the full control effect; nearly all actives have a fitted effect of over 65% in size
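Enzyme 10 nM, 15 min RT preincubation with compound; start with substrate 50 nM final; reads at 0 and 15 min; qHTS titration, four-parameter Hill fit.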
PLK1 PBD inh: blocks phosphopeptide binding to human PLK1 polo-box domain. P53350. Plk1 PBD binding of FITC phosphopeptide, fluorescence polarization. Potency, µM, for inactives: max response, negative = inhibition, actives largely listed as inhibitors. 360,000 compounds, 2.8% hits. AID 720504; also: potency is read from the fitted curve at half-maximal effect; series mostly up to about 57 µM; % is scaled to controls: 0 for no effect and ±100 for the full control effect; nearly all actives have a fitted effect of over 65% in size
VDR inhibitor: inhibitors of human vitamin D receptor; P11473; VDR-SRC2-3 peptide fluorescence polarization, 2 h; Potency, µM, for inactives: max response, negative = inhibition, hits mostly inhibitors; 400,000 compounds, 0.93% hits; AID 504847; also: potency is read from the fitted curve at half-maximal effect; % is scaled to controls: 0 for no effect and ±100 for the full control effect
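VDR–SRC2-3 interaction, FP format. Cmpds 23 nl via pintool, brief spin, 2 h ambient incubation.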
Active calls of the source: *; ? = inconclusive; nt = no result shown; [ ] = remark or other dose. Compounds with a hit are over-represented: about 3.7% of the library has one in this group of screens. Unless noted, calls follow the shape of the dose curve; as a rule, active = well fitted curve in the direction sought with a large enough effect; inconclusive = small, poorly fitted or top-dose-only effect, or another doubt; inactive = no such curve, though single readings can be large; an effect the other way counts as inactive or inconclusive.

SMILES | PI5P4Ka inh | TCR activator | WRN helicase inh | FEN1 inh | PLK1 PBD inh | VDR inhibitor
COc1ccc(S(=O)(=O)N2CCN(c3ccc(C)cc3C)CC2)cc1OC | -1.3 | -16.3% | -4.4% | ? | 23.8µM* | -26.9%
CC(CN1CCCC1)OC(=O)c1ccc(Cl)cc1 (centres undefined) | -3.1 | 5.7% | 7.1% | 5.9% | -3.4% | 8.7%
CN(C)c1ccc(CNC(=O)C2CCN(c3nnc(-n4cccc4)s3)CC2)cc1 | nt | nt | nt | 5.2% | nt | -0.9%
Cc1cccc(C(c2sc3nc(-c4ccco4)nn3c2O)N2CCOCC2)c1 (centres undefined) | nt | nt | nt | 9.3% | nt | -0.1%
CCCC12CN3CC(C)(CN(C1)C3c1ccco1)C2=O (centres undefined) | -7.4 | -2.4% | -7.3% | -8.2% | 18.9µM* | ?
COc1cc(/C=C(\C#N)C(=O)NCCc2ccccc2)cc(OC)c1O | ? | -1.8% | -5.9% | 8.6% | 35.7% | -0.4%
O=C(Nc1ccccc1Cl)C1CCN(c2nc3ccccc3[nH]2)CC1 | nt | nt | nt | 0.2% | nt | 0.4%
Cc1ccc(NC(=O)c2c(C)oc3ncnc(N4CCCCC4)c23)c(C)c1 | nt | nt | nt | -4.5% | nt | 3.3%
CN(C)c1ccc(-c2cc(-n3ccnc3)ncn2)cc1 | nt | nt | nt | nt | nt | 50.1µM*
CCOC(=O)c1sc(N)c(C(N)=O)c1C | 1.6 | 0.5% | -14.0% | -4.8% | 23.8µM* | -6.0%
O=c1[nH]cc(N=Cc2cc(Cl)cc(Cl)c2O)c(=O)[nH]1 | ? | nt | 24.1% | ? | ? | ?
COc1ccc(-c2nnc(SCC(=O)NCc3ccccc3)nc2-c2ccc(OC)c(OC)c2)cc1OC | nt | nt | nt | -1.4% | nt | -2.6%
O=[N+]([O-])c1cc(C(F)(F)F)ccc1NCC1CCCO1 (centres undefined) | -24.8 | -2.1% | -15.1% | 11.0% | 5.97µM* | 79.4µM*
COc1ccc(C)cc1NC(=O)C(OC(=O)c1ccc([N+](=O)[O-])o1)c1ccccc1 (centres undefined) | -14.7 | 6.7%[46.1 µM] | 1.5% | ? | 26.7µM* | -5.3%
CC(C)C(=O)N(c1cc2sc(=O)oc2c2ccccc12)S(=O)(=O)c1cccs1 | nt | nt | -26.2% | ? | -22.3% | 35.5µM*
CSc1nnc2c3ccccc3c3ccccc3c2n1 | -7.3 | -5.6% | -1.6% | 0.2% | 21.2µM* | ?
S=c1[nH]nc(C2CCCCC2)n1/N=C/c1ccccc1Cl | 4.3 | 0.7% | -13.0% | -20.9% | 13.4µM* | -4.4%
COc1cc(OC)c(OC)cc1/C=C/c1cc[n+](C)c2ccccc12 | nt | nt | nt | 39.8µM* | nt | nt
Cc1ccc(Nc2ncc(C(=O)Nc3ccc(F)cc3F)c3ccccc23)cc1Cl | nt | nt | nt | -26.1% | nt | 3.4%
CCCCC(=O)/C=C/n1c(=S)oc2ccccc21 | 13.6 | 4.1% | -12.1% | -9.0% | ? | 12.6µM*
CCOCc1[nH]c(=S)[nH]c(=O)c1Cc1ccc(OCC)cc1 | 4.3 | 2.4% | 1.7%[57.1 µM] | -4.5% | 26.7µM* | -16.3%
CN(C)c1ccc(-c2nc(-n3ccnc3)c3ccccc3n2)cc1 | nt | nt | nt | nt | nt | 25.1µM*
O=C(Cn1c(-c2cccs2)cc2ccccc21)NCCCN1CCN(c2cccc(Cl)c2)CC1 | nt | nt | nt | -2.2% | nt | 10.3%
Cn1c2ccccc2c2c(C(=O)N3CCN(c4cccc(Cl)c4)CC3)cn(C3CCCCC3)c(=O)c21 | nt | nt | nt | 0.4% | nt | 12.8%
Oc1ccc(/C=N/N=C/c2ccc(O)cc2)cc1 | -5.4 | 2.5% | 7.1% | -15.6% | 2.7% | -7.6%
SMILES | PI5P4Ka inh | TCR activator | WRN helicase inh | FEN1 inh | PLK1 PBD inh | VDR inhibitor
C=CC(C1=CC(=O)C(OC)=C(OC)C1=O)c1ccccc1 (centres undefined) | nt | nt | nt | nt | nt | 1µM*
COC(=O)c1cc(-c2ccccc2)sc1NC(=O)CN1C(=O)c2ccccc2C1=O | -10.6 | 0.8% | -2.4% | 0.9% | 11.9µM* | -26.6%
O=C(NCC(c1ccccc1)c1ccccc1)c1nn(-c2ccccc2Cl)nc1CO | nt | nt | nt | -16.6% | nt | 14.8%
Cc1cc(C)cc(C(=O)NCCc2sc(-c3ccc(F)cc3)nc2C)c1 | nt | nt | nt | -0.3% | nt | 11.6%
COc1ccccc1NC(=O)COn1nnc2ccc(S(=O)(=O)N3CCOCC3)cc21 | -25.8 | -9.5% | 4.6% | 6.3% | 18.9µM* | -28.3%
CSCC[C@H](NC(=O)[C@H](CCC(N)=O)NC(=O)[C@H](CCCCN)NC(=O)[C@H](CCCNC(=N)N)NC(=O)[C@H](Cc1ccc(O)cc1)NC(=O)[C@H](CCCNC(=N)N)NC(=O)[C@H](CO)NC(=O)[C@H](Cc1ccc(O)cc1)NC(=O)[C@H](CO)NC(=O)[C@H](CC(=O)O)NC(=O)[C@@H](NC(=O)[C@@H](N)Cc1ccccc1)[C@@H](C)O)C(=O)N[C@@H](C)C(=O)N[C@H](C(=O)N[C@@H](CCCCN)C(=O)N[C@@H](CCCCN)C(=O)N[C@@H](Cc1ccc(O)cc1)C(=O)N[C@@H](CC(C)C)C(=O)N[C@@H](C)C(=O)N[C@@H](C)C(=O)N[C@H](C(=O)N[C@@H](CC(C)C)C(=O)NCC(=O)N[C@@H](CCCCN)C(=O)N[C@@H](CCCNC(=N)N)C(=O)N[C@@H](Cc1ccc(O)cc1)C(=O)N[C@@H](CCCCN)C(=O)N[C@@H](CCC(N)=O)C(=O)N[C@@H](CCCNC(=N)N)C(=O)N[C@H](C(=O)N[C@@H](CCCCN)C(=O)N[C@@H](CC(N)=O)C(=O)N[C@@H](CCCCN)C(N)=O)C(C)C)C(C)C)C(C)C | nt | nt | nt | nt | nt | 19.6%
CC12C(=O)N(c3ccccn3)C(=O)C1C1C=CC2C1 (centres undefined) | 0.5 | 10.5% | 0.0% | 21.8% | 29.9µM* | ?
CC(=O)Oc1ccc2occ(/C=N/c3cc(=O)[nH]c(=S)[nH]3)c(=O)c2c1 | -51.3* | -5.1% | 20.2% | 0.7% | 5.32µM* | 28.2µM*
O=C(O)COc1ccc(C(=O)c2cccs2)c(Cl)c1Cl | nt | nt | nt | nt | nt | -18.3%
O=C(c1ccco1)N1CCN(S(=O)(=O)c2ccccc2[N+](=O)[O-])CC1 | -12.8 | -6.6% | 1.9%[57.1 µM] | -4.3% | 29.9µM* | -9.9%
COC(=O)CCC(=O)Nc1sc(C)c(C)c1C(N)=O | -26.5 | -7.2% | -9.1% | 0.9% | 4.74µM* | 50.1µM*
O=C(Nc1cc(OC(=O)C(F)(F)F)c2nonc2c1OC(=O)C(F)(F)F)C(F)(F)F | nt | nt | nt | -12.3% | nt | ?
CCOc1cc(/C=N\NC(=O)OC(C)(C)C)ccc1OC(=O)c1ccco1 | -26.2 | -3.4% | -27.5% | 3.5% | 21.2µM* | -17.2%
Cc1ccc(C2CC(=O)N3CN(Cc4ccco4)CSC3=C2C#N)cc1 (centres undefined) | nt | -2.6% | -3.0% | -11.1% | 26.7µM* | ?
CC[C@H](C)[C@H](NC(=O)[C@H](Cc1ccc(O)cc1)NC(=O)[C@@H]1CCCN1C(=O)[C@H](CCCCN)NC(=O)[C@@H](N)CCCCN)C(=O)N[C@@H](CC(C)C)C(=O)O | nt | nt | nt | nt | nt | -8.7%
CC(C)CCNC(=O)c1cccc(C(=O)NCCC(C)C)c1 | -9.2 | -2.5% | 7.4% | 6.9% | 23.8µM* | -14.5%
CCN(C(=O)CSc1nc2ccccc2c(=O)n1Cc1ccc(C)cc1)C1CCS(=O)(=O)C1 (centres undefined) | 0.1 | 5.1% | -1.5% | -6.0% | -4.3% | -0.9%
O=C1/C(=C\c2ccccn2)SC(=S)N1Nc1ncc(C(F)(F)F)cc1Cl | nt | 4.7% | -12.5% | -19.8% | ? | ?
COc1ccccc1C(=O)NNC(=O)c1cccc(C)c1 | -18.5 | nt | -26.7% | -1.2% | 16.8µM* | 70.8µM*
CC(C)CNC(=O)c1cccc(C(=O)NCC(C)C)c1 | nt | nt | 6.0% | -12.6% | -5.5% | -6.8%
O=C(O)CCN1C(=O)/C(=C2\C(=O)N(Cc3ccc(F)cc3)c3ccccc32)SC1=S | 0.7 | 3.7% | -19.6% | -20.1% | 18.9µM* | ?

Screening data as filed in PubChem.
